Data: PubChem BioAssay (Tox21)
Values without a mark were called inactive. Results filed as inconclusive are left out. A call without a number means that no potency is given here. Calls of active or inactive are those of the source. Calls come from the whole dose curve; as a rule, active = well fitted curve in the direction sought with a large enough effect in the repeat runs; inconclusive = weak or mixed curves; inactive = no such curve, though single readings can be large; an effect the other way counts as inactive or inconclusive.

Assay: qHTS RealTime-Glo MT Cell Viability Assay in HepG2 cells - 24 hour (AID 1224867)
Settings: RealTime-Glo luminescence; series mostly up to 76.8 µM
Summary of the method: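 HepG2 cells were seeded at 600 cells/well together with NanoLuc luciferase and a cell-permeant prosubstrate, preincubated 5 h at 37 C/5% CO2, then pin-dosed with compounds in DMSO. Nonlytic luminescence from viable cells was read at each time point.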
Note: nearly all actives have a fitted effect of over 50% in size.

Structure (SMILES) | Potency
OCCN(CCO)CCN(CCO)CCO | inactive
CCOC(=O)NCCC[Si](OCC)(OCC)OCC | inactive
O=C(CCCl)NCc1ccccc1 | inactive
O=c1[nH]cnc2c1ncn2[C@@H]1O[C@H](CO)[C@@H](O)[C@H]1O | inactive
C=CC1CO1 (stereo unspecified) | inactive
C[C@]12C(=O)OC(=O)[C@H]1[C@H]1C=C[C@@H]2C1 | inactive
NNS(=O)(=O)c1ccc(Oc2ccc(S(=O)(=O)NN)cc2)cc1 | inactive
Cc1cn([C@@H]2O[C@H](CO)[C@@H](O)[C@@H]2F)c(=O)[nH]c1=O | inactive
CCCc1c2oc(C(=O)O)cc(=O)c2cc2c(=O)cc(C(=O)O)n(CC)c12 | inactive
Cc1ncc(CO)c(CN)c1O | inactive
NC1=NCC2c3ccccc3Cc3ccccc3N12 (stereo unspecified) | inactive
FC(F)(F)C(Cl)(Cl)Cl | inactive
CCCOCCC | inactive
Cc1cc2c(s1)Nc1ccccc1N=C2N1CCN(C)CC1 | inactive
CCC(=O)Nc1ccc(O)cc1 | inactive
CCC/C=C/CO | inactive
CCOC(=O)c1cc(=O)c2c(OCC(COc3cccc4oc(C(=O)OCC)cc(=O)c34)OC(=O)[C@@H](N)CCCCN)cccc2o1 | inactive

Structure (SMILES) | Potency
CCc1cc2cc(OC)c(OC)cc2c(Cc2ccccc2)n1 | inactive
O=C(O)[C@@H]1CSCN1 | inactive
Cc1ccccc1C(=O)Nc1ccc(C(=O)N2CCCC(O)c3cc(Cl)ccc32)c(C)c1 (stereo unspecified) | inactive
CCOC(=O)C(Br)c1ccccc1 (stereo unspecified) | inactive
Cc1ccc([N+](=O)[O-])c(N)c1 | inactive
C1CCOC1 | inactive
O=C1CCC(C2CCCCC2)CC1 | inactive
CCCCCCCCOC(=O)CCCCCCCCC(=O)OCCCCCCCC | inactive
CCCCCCn1c(=O)c2c(ncn2C)n(C)c1=O | inactive
CN(C)Cc1ccccc1 | inactive
Cc1c(N)cccc1N | inactive
N#Cc1ccc(C(c2ccc(C#N)cc2)n2cncn2)cc1 | inactive
O=CCCc1ccccc1 | inactive
Cc1ccsc1C(=CCCN1CCC[C@@H](C(=O)O)C1)c1sccc1C | inactive
FC(F)(F)c1ccccc1 | inactive
O=S(=O)(O)C(F)(F)F | inactive

Assay: qHTS RealTime-Glo MT Cell Viability Assay in HEK293 cells - 32 hour (AID 1224868); note: potency is the fitted concentration of half-maximal effect; for activity change, negative = cytotoxic: top concentration of the series differs between compounds
Settings: RealTime-Glo luminescence; series mostly up to 76.8 µM
Summary of the method: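 HEK293 cells were seeded at 600 cells/well together with NanoLuc luciferase and cell-permeant prosubstrate, preincubated 5 h at 37 C/5% CO2, then given compound in DMSO by pintool. Luminescence from viable-cell prosubstrate reduction was read repeatedly over 40 h.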

Structure (SMILES) | Potency | activity change, negative = cytotoxic
Cc1cccc(C)c1NC(=O)CN1CCCCCC1 | inactive | 
OCCN(CCO)CCN(CCO)CCO | inactive | 
CCOC(=O)NCCC[Si](OCC)(OCC)OCC | inactive | 
O=C(CCCl)NCc1ccccc1 | inactive | 
O=c1[nH]cnc2c1ncn2[C@@H]1O[C@H](CO)[C@@H](O)[C@H]1O | inactive | 
C=CC1CO1 (stereo unspecified) | inactive | 
C[C@]12C(=O)OC(=O)[C@H]1[C@H]1C=C[C@@H]2C1 | inactive | 
NNS(=O)(=O)c1ccc(Oc2ccc(S(=O)(=O)NN)cc2)cc1 | inactive | 
Cc1cn([C@@H]2O[C@H](CO)[C@@H](O)[C@@H]2F)c(=O)[nH]c1=O | inactive | 
CCCc1c2oc(C(=O)O)cc(=O)c2cc2c(=O)cc(C(=O)O)n(CC)c12 | inactive | 
Cc1ncc(CO)c(CN)c1O | inactive | 
NC1=NCC2c3ccccc3Cc3ccccc3N12 (stereo unspecified) | inactive | 
FC(F)(F)C(Cl)(Cl)Cl | inactive | 
CCCOCCC | inactive | 
Cc1cc2c(s1)Nc1ccccc1N=C2N1CCN(C)CC1 | inactive | 
CCC(=O)Nc1ccc(O)cc1 | inactive | 
CCC/C=C/CO | inactive | 
C[C@@H]1CN(c2c(F)c(F)c3c(=O)c(C(=O)O)cn(C4CC4)c3c2F)C[C@H](C)N1 |  | 11.6% [at 15.8 µM]

Structure (SMILES) | Potency | activity change, negative = cytotoxic
CCOC(=O)c1cc(=O)c2c(OCC(COc3cccc4oc(C(=O)OCC)cc(=O)c34)OC(=O)[C@@H](N)CCCCN)cccc2o1 | inactive | 
CCc1cc2cc(OC)c(OC)cc2c(Cc2ccccc2)n1 | 16.9 µM (active) | 
O=C(O)[C@@H]1CSCN1 | inactive | 
COC(=O)c1ccc2cc(C(=O)OC)ccc2c1 |  | -1.06% [at 15.8 µM]
CCOC(=O)C(Br)c1ccccc1 (stereo unspecified) | inactive | 
Cc1ccc([N+](=O)[O-])c(N)c1 | inactive | 
C1CCOC1 | inactive | 
CCCCCCCCCCCCCCCCOP(=O)([O-])OCC[N+](C)(C)C | inactive | 
CCCCCCCCOC(=O)CCCCCCCCC(=O)OCCCCCCCC | inactive | 
CCCCCCn1c(=O)c2c(ncn2C)n(C)c1=O | inactive | 
CN(C)Cc1ccccc1 | inactive | 
Cc1c(N)cccc1N | inactive | 
N#Cc1ccc(C(c2ccc(C#N)cc2)n2cncn2)cc1 | inactive | 
O=CCCc1ccccc1 | inactive | 
CCN(CC)CC1CCCCN1CC(=O)N1c2ccccc2C(=O)Nc2cccnc21 (stereo unspecified) | inactive | 
Cc1ccsc1C(=CCCN1CCC[C@@H](C(=O)O)C1)c1sccc1C | inactive | 
FC(F)(F)c1ccccc1 | inactive | 
O=S(=O)(O)C(F)(F)F | inactive | 

Assay: A CellTox Green Cytotoxicity Assay to monitor cytotoxicity in HEK293 cells - 0 hour (AID 1224869); note: potency is the fitted concentration of half-maximal effect
Settings: CellTox Green fluorescence; series mostly up to 76.8 µM
Summary of the method: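 HEK293 cells premixed with CellTox Green dye were seeded at 600 cells/well and left 5 h at 37 C/5% CO2 before pin transfer of 23 nL compound in DMSO. Fluorescence from dye bound to dead-cell DNA was read during 40 h treatment.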

Structure (SMILES) | Potency | cytotoxicity
Cc1cccc(C)c1NC(=O)CN1CCCCCC1 | inactive | 
OCCN(CCO)CCN(CCO)CCO | inactive | 
CCOC(=O)NCCC[Si](OCC)(OCC)OCC | inactive | 
O=C(CCCl)NCc1ccccc1 | inactive | 
O=c1[nH]cnc2c1ncn2[C@@H]1O[C@H](CO)[C@@H](O)[C@H]1O | inactive | 
C=CC1CO1 (stereo unspecified) | inactive | 
C[C@]12C(=O)OC(=O)[C@H]1[C@H]1C=C[C@@H]2C1 | inactive | 
NNS(=O)(=O)c1ccc(Oc2ccc(S(=O)(=O)NN)cc2)cc1 | inactive | 
CN1CCN(C2=Nc3cc(F)ccc3Cc3ccccc32)CC1 | inactive | 
Cc1cn([C@@H]2O[C@H](CO)[C@@H](O)[C@@H]2F)c(=O)[nH]c1=O | inactive | 
CCCc1c2oc(C(=O)O)cc(=O)c2cc2c(=O)cc(C(=O)O)n(CC)c12 | inactive | 
NC1=NCC2c3ccccc3Cc3ccccc3N12 (stereo unspecified) | inactive | 
FC(F)(F)C(Cl)(Cl)Cl | inactive | 
CCCOCCC | inactive | 
Cc1cc2c(s1)Nc1ccccc1N=C2N1CCN(C)CC1 | inactive | 
CCC(=O)Nc1ccc(O)cc1 | inactive | 
CCC/C=C/CO | inactive | 
C[C@@H]1CN(c2c(F)c(F)c3c(=O)c(C(=O)O)cn(C4CC4)c3c2F)C[C@H](C)N1 |  | 5.43% [at 15.8 µM]
CCc1cc2cc(OC)c(OC)cc2c(Cc2ccccc2)n1 | inactive | 

Structure (SMILES) | Potency | cytotoxicity
O=C(O)[C@@H]1CSCN1 | inactive | 
COC(=O)c1ccc2cc(C(=O)OC)ccc2c1 |  | 2.02% [at 15.8 µM]
Cc1ccccc1C(=O)Nc1ccc(C(=O)N2CCCC(O)c3cc(Cl)ccc32)c(C)c1 (stereo unspecified) | inactive | 
CCOC(=O)C(Br)c1ccccc1 (stereo unspecified) | inactive | 
Cc1ccc([N+](=O)[O-])c(N)c1 | inactive | 
C1CCOC1 | inactive | 
CCCCCCCCCCCCCCCCOP(=O)([O-])OCC[N+](C)(C)C | inactive | 
O=C1CCC(C2CCCCC2)CC1 | 43.6 µM (active) | 
CCCCCCCCOC(=O)CCCCCCCCC(=O)OCCCCCCCC | inactive | 
CCCCCCn1c(=O)c2c(ncn2C)n(C)c1=O | inactive | 
CN(C)Cc1ccccc1 | inactive | 
Cc1c(N)cccc1N | inactive | 
N#Cc1ccc(C(c2ccc(C#N)cc2)n2cncn2)cc1 | inactive | 
O=CCCc1ccccc1 | inactive | 
CCN(CC)CC1CCCCN1CC(=O)N1c2ccccc2C(=O)Nc2cccnc21 (stereo unspecified) | inactive | 
Cc1ccsc1C(=CCCN1CCC[C@@H](C(=O)O)C1)c1sccc1C | inactive | 
FC(F)(F)c1ccccc1 | inactive | 
O=S(=O)(O)C(F)(F)F | inactive | 
